Laboratory results: PubChem BioAssay (NCI)
This is part of a sample that, as a whole, favours compounds with a hit. Of some 79,000 tested, about 15% had one in any assay. Rule as the data show it: active = growth inhibition above about 70%; inactive = the rest.

What was measured:
[1] = NCI Yeast Anticancer Drug Screen. Data for the rad50 strain (AID 155);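 also: 0% = growth of vehicle-only cultures of the same strain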; conditions: S. cerevisiae rad50 strain growth inhibition; at 50.0 µM; hits give high values
Outline: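 Vehicle-treated cultures provide the reference for the growth inhibition reported for compound-exposed, repair-deficient yeast.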

[2] = NCI Yeast Anticancer Drug Screen. Data for the mec2-1 strain (AID 157); conditions: S. cerevisiae mec2-1 strain, at 50.0 µM, hits give high values
Outline: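 Each compound was tested on mec2-1 yeast, a strain altered in DNA damage repair or cell cycle control. Growth inhibition is reported relative to vehicle.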

[3] = NCI Yeast Anticancer Drug Screen. Data for the sgs1 mgt1 strain (AID 161);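 also: 0% = growth of cultures given vehicle only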; conditions: S. cerevisiae sgs1 mgt1 strain, at 50.0 µM, hits give high values
Outline: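 Inhibition of yeast growth, normalised to vehicle-treated controls, is reported for a strain bearing genetic alterations in DNA damage repair.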

[4] = NCI Yeast Anticancer Drug Screen. Data for the cln2 rad14 strain (AID 165);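 also: 0% = growth equal to vehicle treated cultures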; conditions: S. cerevisiae cln2 rad14 strain, at 50.0 µM, hits give high values
Outline: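 Test compounds were added to cln2 rad14 yeast cultures; inhibition of growth was then determined by comparison with vehicle treatment.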

[5] = NCI Yeast Anticancer Drug Screen. Data for the bub3 strain (AID 167); conditions: S. cerevisiae bub3 mutant strain, at 50.0 µM, hits give high values
Outline: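 Mutant yeast screening strain plus compound; vehicle-treated cultures serve as the 0% inhibition reference.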

[6] = NCI Yeast Anticancer Drug Screen. Data for the mlh1 rad18 strain (AID 175); conditions: S. cerevisiae mlh1 rad18 strain growth inhibition; at 50.0 µM; hits give high values
Outline: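 Inhibition values reflect reduced growth of mutant yeast versus vehicle-treated controls following compound exposure; the mutations affect DNA damage repair.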

Measured: growth inhibition

CC(C)NCCN
inactive: [1] 17.4% | [2] 0.3% | [3] 18.8% | [4] 11.3% | [5] 12.7% | [6] 23.4%

NC1=NC(=O)C(CC(=O)Nc2ccc(Cl)cc2Cl)S1 (stereo unspecified)
inactive: [1] -12.4% | [2] -17.6% | [3] -15.2% | [4] 3.3% | [5] -5.6% | [6] -5.6%

Cc1ccc(C(=O)OC(C)C)cc1N=NN(C)C
inactive: [1] 32.4% | [2] -11.4% | [3] 11.1% | [4] 27.1% | [5] 6.45% | [6] -15.9%

CCN(CC)CCNc1ccc2ncn3c4ccc(OC)cc4c(=O)c1c23
inactive: [1] 4.35% | [2] -1.9% | [3] -34.9% | [4] 18.6% | [5] 20.9% | [6] 34.2%

CN(C)CCN(C)C(=N)N
inactive: [1] -10.3% | [2] -4.25% | [3] -6.45% | [4] -7.5% | [5] -6.55% | [6] -10.9%

CCOc1ccccc1N
inactive: [1] 8.75% | [2] 16.2% | [3] -34% | [4] 9.5% | [5] -32% | [6] -20.1%

COC(=O)C1CC(OC(C)=O)C2OC(C)(C)OC2C1OC(C)=O (stereo unspecified)
inactive: [1] 7.5% | [2] 1.55% | [3] -3.15% | [4] 0.55% | [5] 8.55% | [6] -3%

N=C(N)c1cc(Cl)c(OCc2ccccc2)c(Cl)c1
inactive: [1] 9.7% | [2] -12.7% | [3] 1.15% | [4] -10.7% | [5] 3.85% | [6] 12.8%

CC(=NNC(=S)Nc1cccc(C)c1)c1cccc(C(C)=NNC(=S)Nc2cccc(C)c2)n1
inactive: [1] 37.4% | [2] 41.2% | [3] 62.6% | [4] 29.1% | [5] 35.4% | [6] 47.2%

C=CC(C)(O)/C=C/C=C(\C)C(CC1OC1(C)C)OC(=O)/C(C)=C\C (stereo unspecified)
inactive: [1] -10.8% | [2] -16.9% | [3] 3.55% | [4] 10.3% | [5] -19.6% | [6] -64.1%

CCOC(=O)C(C(=O)OCC)C(=O)c1cc(OC)c(OC)c(OC)c1
inactive: [1] 4.55% | [2] 10.6% | [3] -1.35% | [4] 7.35% | [5] 2.55% | [6] 6.5%

COc1cc(CC2c3cc(OC)c(OC)cc3CCN2C)c(Oc2cc3c(cc2OC)-c2c(OC)c(OC)c(OC)c4c2C(C3)N(C)CC4)cc1OC (stereo unspecified)
inactive: [1] 9.7% | [2] -0.95% | [3] -7.05% | [4] 13.8% | [5] 0.3% | [6] 1.2%

CC1=C2CCOC2=Nc2ccccc2O1
inactive: [1] 15.8% | [2] -6.3% | [3] 11.3% | [4] -1.8% | [5] -14.6% | [6] -6.2%

CCc1[nH]c2ccc(C)cc2c1C(=O)c1cccnc1
inactive: [1] 5.3% | [2] -0.15% | [3] 16.4% | [4] 7.2% | [5] 21.3% | [6] 7.6%

Oc1ccccc1C1SCSCS1
inactive: [1] 14.8% | [2] 12.9% | [3] 14.1% | [4] -3.3% | [5] -10.4% | [6] 5.85%

COC(=O)C1=C(C(=O)OC)C2(C(=O)OC)OC1(OC)C(C1(C(=O)OC)C(C(=O)OC)=C1C(=O)OC)=C2C(=O)OC (stereo unspecified)
inactive: [1] 16% | [2] 14.2% | [3] 8.9% | [4] 16.1% | [5] 1.25% | [6] 9.7%

CCCCCCCCCCCCSCC(=O)O
inactive: [1] -16.8% | [2] 10.8% | [3] 14.2% | [4] -82.8% | [5] 39% | [6] -25.8%

NC(CCC(=O)Nc1cccc2ccccc12)C(=O)O (stereo unspecified)
inactive: [1] 27.6% | [2] 1.65% | [3] 16.5% | [4] 12.4% | [5] 17.2% | [6] -3.15%

O=c1c2c([nH]c3c1ccc1[nH]c4c(c(=O)c13)CCCC4)CCCC2
inactive: [1] -18.9% | [2] -0.75% | [3] -12.6% | [4] -13.6% | [5] -8.5% | [6] -2.3%

CCc1nc(N)nc(N)c1-c1ccc2c(c1)nnn2C
inactive: [1] 19.9% | [2] 14.8% | [3] 9.05% | [4] -9.75% | [5] 11.6% | [6] 17.9%

NC(=O)C(c1ccccc1)c1ccnc2ccccc12 (stereo unspecified)
inactive: [1] 2.05% | [2] 4.5% | [3] 7.9% | [4] 8.05% | [5] 20.4% | [6] -21.2%

CSc1nc2cc(S(=O)(=O)N3CCCCC3)ccc2s1
inactive: [1] -34.5% | [2] -21.8% | [3] -25.5% | [4] -52.6% | [5] -89.3% | [6] -7%

Cc1ccc(S(=O)(=O)N/N=C2/C(=O)NC(=O)C(=O)C2c2nc3ccccc3s2)cc1 (stereo unspecified)
inactive: [1] 12.4% | [2] -2.6% | [3] 13.6% | [4] -19.1% | [5] 8.45% | [6] 12.4%

CC1CC(C)OC(c2ccco2)O1 (stereo unspecified)
inactive: [1] 2.4% | [2] -20.6% | [3] -11.9% | [4] -37.6% | [5] -15.1% | [6] 16.2%

ON(C=Nc1ccccc1)c1ccccc1
inactive: [1] 17% | [2] 19.1% | [3] 6.35% | [4] -11.5% | [5] -3.25% | [6] 7.05%

C=C(C)C1CC=C(/C=N/O)CC1 (stereo unspecified)
inactive: [1] -4.6% | [2] 4% | [3] 5.65% | [4] -13.7% | [5] 8.1% | [6] 2.8%

COc1ccc(/C=C2/CSCC3=C2NC(=S)NC3c2ccc(OC)c(OC)c2OC)c(OC)c1OC (stereo unspecified)
inactive: [1] 12.8% | [2] 13.9% | [3] 37% | [4] 34.6% | [5] 48.4% | [6] 10.9%

O=C(O)CCCCCNC(=O)c1ccccc1
inactive: [1] 18.3% | [2] 14.8% | [3] 16.2% | [4] 6.4% | [5] -8.2% | [6] 22.2%

O=C(Cn1c(=O)oc2ccc(C(=O)c3ccc(F)cc3)cc21)c1ccccc1
inactive: [1] -21.4% | [2] -24.5% | [3] -6.25% | [4] -27.9% | [5] -0.2% | [6] -26.9%

COc1cc(/C=C(\C#N)c2ccccn2)cc(Br)c1O
inactive: [1] -7.35% | [2] 5.15% | [3] -3.9% | [4] 17.2% | [5] 25.8% | [6] -21.6%

O=[N+]([O-])c1ccccc1N=NNc1ccccc1[N+](=O)[O-]
inactive: [1] 9.65% | [2] -4% | [3] 1.9% | [4] -26.6% | [5] 3.1% | [6] 3%

CCN(CC)CCN(C(=Nc1ccccc1)N1CCCCC1)c1ccccc1
inactive: [1] 6.8% | [2] -35.2% | [3] -11.5% | [4] 19% | [5] 28.1% | [6] 19.4%

COc1ccc(C(C)OC)cc1OC (stereo unspecified)
inactive: [1] -15% | [2] -22.2% | [3] 15.6% | [4] -16.6% | [5] 8.7% | [6] -8.75%

CC(=O)Nc1cc2c(cc1Br)-c1ccccc1C2=O
inactive: [1] -15% | [2] -3.5% | [3] 15.4% | [4] -31.7% | [5] 9.45% | [6] -2.15%

[O-][n+]1c(CN2CCCCC2)nc2cccc3c2c1-c1ccccc1-3
inactive: [1] 33.4% | [2] 12.3% | [3] -3.5% | [4] -8.55% | [5] 20.6% | [6] 13.1%

COc1nc(Cl)nc(C(N)=O)c1N
inactive: [1] 7.95% | [2] 9.9% | [3] -11.5% | [4] -11.1% | [5] -2.65% | [6] -4.85%

S=C1c2cc(Cl)ccc2NC(=NC2CCCC2)C2CSCN12 (stereo unspecified)
inactive: [1] 7.65% | [2] 14.7% | [3] 51.5% | [4] -3.25% | [5] 33.3% | [6] 28.5%

O=C1NC2OC(CO)C(O)C(O1)C2O (stereo unspecified)
inactive: [1] -9.7% | [2] 19.4% | [3] -24.9% | [4] -5% | [5] -28.8% | [6] -25%

O=C(O)c1cc(=O)c2[nH]c3ccccc3c2s1
inactive: [1] -5.2% | [2] -17.9% | [3] -19.5% | [4] 9.55% | [5] -22.6% | [6] 7.95%

CC1(C)C=C(C(=O)O)C(C)(C)N1O
inactive: [1] -8.95% | [2] -25.8% | [3] 5.65% | [4] 6.9% | [5] 14.3% | [6] 2.25%

CCCCn1cc(C(=O)O)c(=O)c2c3sccc3ccc21
inactive: [1] -24.1% | [2] -35.8% | [3] -8.95% | [4] -5.15% | [5] -9.5% | [6] -26.1%
